Reference: PubChem BioAssay AID1159580 (chemical genetic matrix, 2015)
In all, about 5,500 compounds went through this assay and about 2,000 (36%) were called active. Inconclusive results (about 18%) are left out. Rule as the data show it: active = normalized growth mostly below about 0.91 (no sharp cut-off); inconclusive = no clear call, values can overlap the other calls; inactive = mostly above about 0.92. This is one part of the list.

Assay: chemical genetic growth profiling, strain panel (AID 1159580);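 also: tested at 20 µM; growth read once vehicle control cultures reached saturation at 30 °C; 1 = growth at the plate median or of vehicle wells; lower values mean less growth of the strain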
Conditions: growth OD
[1] = S. cerevisiae deletion strains, locus YAL013W, strain DEP1, hits give low values
[2] = S. cerevisiae deletion strains, locus YBR229C, strain ROT2, hits give low values
[3] = S. cerevisiae deletion strains, locus YDL101C, strain DUN1, hits give low values
[4] = S. cerevisiae deletion strains, locus YDR150W, strain NUM1, hits give low values
[5] = S. cerevisiae deletion strains, locus YEL061C, strain CIN8, hits give low values
[6] = S. cerevisiae deletion strains, locus YGR078C, strain PAC10, hits give low values
[7] = S. cerevisiae deletion strains, locus YHR030C, strain SLT2, hits give low values
[8] = S. cerevisiae deletion strains, locus YHR087W, strain rtc3, hits give low values
[9] = S. cerevisiae deletion strains, locus YJL187C, strain SWE1, hits give low values
[10] = S. cerevisiae deletion strains, locus YJR043C, strain POL32, hits give low values
[11] = S. cerevisiae deletion strains, locus YJR075W, strain HOC1, hits give low values
[12] = S. cerevisiae deletion strains, locus YLR039C, strain RIC1, hits give low values
[13] = S. cerevisiae deletion strains, locus YLR058C, strain SHM2 (second series), hits give low values
[14] = S. cerevisiae deletion strains, locus YLR085C, strain ARP6, hits give low values
[15] = S. cerevisiae deletion strains, locus YLR262C, strain YPT6, hits give low values
[16] = S. cerevisiae deletion strains, locus YML094W, strain GIM5, hits give low values
[17] = S. cerevisiae deletion strains, locus YMR219W, strain ESC1, hits give low values
[18] = S. cerevisiae deletion strains, locus YMR263W, strain SAP30, hits give low values
[19] = S. cerevisiae deletion strains, locus YMR307W, strain GAS1, hits give low values
[20] = S. cerevisiae deletion strains, locus YNL153C, strain GIM3, hits give low values
[21] = S. cerevisiae deletion strains, locus YNL298W, strain CLA4 (second series), hits give low values
[22] = S. cerevisiae deletion strains, locus YNL322C, strain KRE1, hits give low values
[23] = S. cerevisiae deletion strains, locus YNR030W, strain Alg12, hits give low values
[24] = S. cerevisiae deletion strains, locus YPL055C, strain LGE1, hits give low values
[25] = S. cerevisiae deletion strains, locus YPR135W, strain CTF4, hits give low values

Measured: normalized growth

O=C(Nc1nncs1)c1ccncc1
inactive: [1] 0.983 | [2] 1 | [3] 0.999 | S. cerevisiae deletion strains, locus YDL134C, strain PPH21, hits give low values 1.02 | [4] 0.946 | [5] 0.999 | [6] 1 | [7] 0.996 | [8] 1 | [9] 0.992 | [10] 1.01 | [11] 0.991 | S. cerevisiae deletion strains, locus YKL190W, strain CNB1, hits give low values 1.03 | [12] 1.08 | [13] 1 | [14] 1.04 | [15] 1.05 | [16] 1.02 | [17] 1 | [18] 0.949 | [19] 1.02 | S. cerevisiae deletion strains, locus YNL128W, strain TEP1, hits give low values 1.02 | [20] 0.995 | [21] 1.07 | [22] 1 | [23] 1.04 | S. cerevisiae deletion strains, locus YOL006C, strain TOP1, hits give low values 1.08 | [24] 0.888 | S. cerevisiae deletion strains, locus YPL241C, strain CIN2, hits give low values 1.03 | [25] 1.05 | S. cerevisiae strains, strain wild type, hits give low values 1.04

O=C(CSc1nnc(NC(=O)c2cccc([N+](=O)[O-])c2)s1)Nc1ccc2c(c1)OCO2
inactive: [1] 0.991 | [2] 0.995 | S. cerevisiae deletion strains, locus YCL061C, strain MRC1, hits give low values 1.01 | [3] 0.986 | [4] 0.982 | [5] 0.982 | [6] 0.991 | [7] 0.985 | [8] 0.997 | [9] 0.995 | [10] 0.977 | [11] 1.02 | [12] 0.976 | [13] 0.985 | [14] 0.996 | [15] 0.985 | [16] 0.948 | [17] 1 | [18] 1.01 | [19] 1.05 | [20] 1.01 | [21] 1 | [22] 0.989 | [23] 1.01 | [24] 0.998 | [25] 0.939
